Results: PubChem BioAssay AID651719 (The Scripps Research Institute Molecular Screening Center, 2012)
About 1,600 (0.44%) of roughly 360,000 compounds were called active.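 Rule for the calls: active = inhibition above the screen-wide average plus 3 SD (cut at about 13% in these data); inactive = the rest.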 This excerpt belongs to a sample that is enriched for actives.

Biological target: Galanin receptor type 3 (Homo sapiens) (UniProt O60755)
Experiment: blockers of human galanin receptor 3 – cell-based, fluorescence readout, primary screen (AID 651719);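 note: forskolin and galanin both at EC90 stimulate the cells; cAMP rise reported by CNG channel membrane potential dye signal; 0% = forskolin plus galanin with DMSO and 100% = forskolin alone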
Details: HEK293 GalR3-CNG cAMP membrane potential fluorescence; at 3 µM; hits give high values; galR3 body fused to GalR1 C-terminus

Galanin receptor type 3 (Homo sapiens), sequence (O60755 1-299 limits assumed): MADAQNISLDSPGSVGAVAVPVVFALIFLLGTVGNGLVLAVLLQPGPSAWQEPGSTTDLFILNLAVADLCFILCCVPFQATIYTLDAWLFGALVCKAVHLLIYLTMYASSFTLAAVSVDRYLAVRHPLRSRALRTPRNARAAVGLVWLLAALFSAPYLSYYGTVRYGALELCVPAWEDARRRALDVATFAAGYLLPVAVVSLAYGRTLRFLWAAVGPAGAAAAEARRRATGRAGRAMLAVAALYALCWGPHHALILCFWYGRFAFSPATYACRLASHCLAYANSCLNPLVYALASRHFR

Row | SMILES | inhibition
1 | CCOc1ccccc1C(=O)N1CCC[C@@H]1C(=O)N1CCC[C@H]1C(=O)NCc1ccccc1 | -4.67% (inactive)
2 | COc1ccc(CN2CCCC(C(=O)c3ccc(Cl)cc3)C2)cc1Cn1cncn1 (stereo unspecified) | -0.72% (inactive)
3 | O=C(Nc1ccccc1Cl)c1ccccc1S(=O)(=O)c1ccccc1[N+](=O)[O-] | 0.75% (inactive)
4 | Cn1cnc([N+](=O)[O-])c1Nc1ccccc1O | 13.4% (active)
5 | O=C(Nc1c(Cl)c(C2CC2)nn1-c1ccccc1)C(Cl)(Cl)Cl | -6.45% (inactive)
6 | CNC(=O)NC(=O)CSc1nnc(-c2ccc(F)cc2)n1CC1CCCO1 (stereo unspecified) | 29.6% (active)
7 | C[C@H]1[C@H](c2ccccc2)Oc2cc(Br)ccc2S(=O)(=O)N1Cc1cccc(F)c1 | -2.05% (inactive)
8 | CCCCCCCCN1C(=O)[C@@H](CC(=O)N2CCN(C(=O)OCC)CC2)C[C@@]2(C(=O)OC)C1=C[C@H](C1CCCC1)O[C@@H]2C | -3.33% (inactive)
9 | Clc1c(OCCCn2ccnc2)ccc2ccccc12 | -12.1% (inactive)
10 | O=C(C1CCCN(S(=O)(=O)c2ccccc2)C1)N1CCN(c2ccc(F)cc2)CC1 (stereo unspecified) | -0.67% (inactive)
11 | Cn1nccc1C(=O)NC1CCCc2c1cnn2-c1ccc(F)cc1F (stereo unspecified) | 99.2% (active)
12 | COC(=O)[C@]12C[C@H](CC(=O)N3CCN(C(=O)C4CC4)CC3)C(=O)N(Cc3ccc4c(c3)OCO4)C1=C[C@H](C(C)(C)C)O[C@@H]2C | -5.6% (inactive)
13 | Cn1c(N)c(C(=O)COC(=O)c2ccc3ccccc3c2)c(=O)n(C)c1=O | -4.21% (inactive)
14 | Cc1c(C(=O)NCCCc2ccccc2)cccc1[N+](=O)[O-] | -5.51% (inactive)
15 | Cc1cc2c(nc1C)CCCN2C | -4.98% (inactive)
16 | CSc1nccc(NC(=O)c2ccc(C(C)(C)C)cc2)n1 | 104% (active)
17 | CC(=O)OC(C)C[N+](C)(C)C (stereo unspecified) | 32.6% (active)
18 | CCc1c(C)nc(SCC(=O)NC2CCCC2)[nH]c1=O | -6.61% (inactive)
19 | O=C(COC(=O)[C@H](Cc1ccccc1)NC(=O)c1cccs1)Nc1cc(F)ccc1F | -2.8% (inactive)
20 | CC(=NNC(N)=O)c1ccc(Cl)c(-n2cccc2)c1 | -8.67% (inactive)
21 | COc1ccc(-c2ccccc2C2Cc3nnccc3CN2C(=O)Nc2ccccc2)cc1 (stereo unspecified) | -8.69% (inactive)

Row | SMILES | inhibition
22 | Cc1cc(NCCc2c[nH]c3ccccc23)ccc1Oc1cccnc1 | -8.42% (inactive)
23 | CC(=O)c1ccc(S(=O)(=O)NCC2CCN(C(=O)C(=O)c3cccs3)CC2)cc1 | -4.03% (inactive)
24 | CCN(CC(=O)NCc1ccc(Cl)cc1)C(=O)c1c(C)noc1C | -4.16% (inactive)
25 | CC[C@H](NC(=O)[C@H](Cc1ccccc1)NC(=O)[C@H]1O[C@@H](n2cnc3c(=O)[nH]c(N)nc32)[C@H](O)[C@@H]1O)c1ccccc1 | -6.3% (inactive)
26 | COc1ccc(C2=CN(Cc3ccccc3)C(c3ccc(OC)cc3)CC2=O)cc1 (stereo unspecified) | -4.04% (inactive)
27 | COC(=O)C1=C(C)N(Cc2ccccc2C(F)(F)F)C(=NCc2ccc(C(F)(F)F)cc2)NC1c1ccc(F)cc1 (stereo unspecified) | -4.63% (inactive)
28 | COc1ccc(C2Nc3ccccc3C(=O)N2Cc2ccccc2)cc1Cn1nnc2ccccc21 (stereo unspecified) | -2.99% (inactive)
29 | O=S1(=O)c2ccc(Br)cc2-n2nncc2CN1Cc1cccc(Cl)c1 | -7.46% (inactive)
30 | Cc1nc2ccccc2cc1OCc1ccc(F)cc1 | 80% (active)
31 | CCOC(=O)CN1C(=O)C(=O)c2cc(C)ccc21 | -3.3% (inactive)
32 | COc1ccc(-c2cc(C(F)(F)F)nc(S(C)(=O)=O)n2)cc1OC | 20.7% (active)
33 | COc1cccc(C(=O)OCC(=O)c2[nH]c(C)c(C(C)=O)c2C)c1 | -7.96% (inactive)
34 | CC(=O)c1ccc(NC(=O)N[C@@H](Cc2ccccc2)C(=O)O)cc1 | -4.01% (inactive)
35 | CCCCOCC1CN(CCCC)S(=O)(=O)c2c(Oc3ccc(F)cc3)cccc2O1 (stereo unspecified) | 2.7% (inactive)
36 | O=C(CC1C(=O)NCCN1CC(c1ccccc1)c1ccccc1)NCCc1cn[nH]c1 (stereo unspecified) | 13.4% (active)
37 | CC(C)CNc1cccc2c1S(=O)(=O)N[C@H](C)CO2 | -4.46% (inactive)
38 | CCOC(=O)N1CCN(C(=O)C[C@H]2C[C@@]3(C(=O)OC)C(=C[C@H](C4CCCC4)O[C@@H]3C)N(Cc3ccccc3)C2=O)CC1 | -2.22% (inactive)
39 | COc1cc2c(cc1OC)C(/C=C/c1ccco1)=NCC2 | -5.84% (inactive)
40 | CC1CCCN(c2cccc3c2S(=O)(=O)N(Cc2ccc(F)cc2)[C@@H](C)[C@H](c2ccccc2)O3)C1 (stereo partly specified) | -4.47% (inactive)
41 | COCc1cc(N2CCN(C(=O)OC(C)(C)C)C[C@@H]2C)ccc1N1CCN(Cc2ccccc2)[C@H](C)C1 | -0.36% (inactive)
